# How the values were obtained:
# Format in all cases: functional
# [1] = molecular target: Solute carrier family 2, facilitated glucose transporter member 1 (Homo sapiens) (UniProt P11166); experiment: ST_JUDE_LEISH: Cytotoxicity at 2uM final concentration against transgenic Leishmania Mexicana promastigotes LmGLUT1 that are glucose transport deficient and complemented with the human glucose transporter GLUT1. Activity is measured by DNA content using SYBR green in vitro
# [2] = molecular target: Hexose transporter 1 (Plasmodium falciparum) (UniProt O97467); experiment: ST_JUDE_LEISH: Cytotoxicity at 2uM final concentration against transgenic Leishmania Mexicana promastigotes LmPfHT that are glucose transport deficient and complemented with the Plasmodium falciparum hexose transporter. Activity is measured by DNA content using SYBR green in vitro
# [3] = molecular target: Glucose transporter (Leishmania mexicana) (UniProt O61059); experiment: ST_JUDE_LEISH: Cytotoxicity at 2uM final concentration against transgenic Leishmania Mexicana promastigotes LmGT2 that are glucose transport deficient and complemented with the L. Mexicana glucose transporter 2. Activity is measured by DNA content using SYBR green in vitro
# Chain of Solute carrier family 2, facilitated glucose transporter member 1 (Homo sapiens) (P11166 whole entry): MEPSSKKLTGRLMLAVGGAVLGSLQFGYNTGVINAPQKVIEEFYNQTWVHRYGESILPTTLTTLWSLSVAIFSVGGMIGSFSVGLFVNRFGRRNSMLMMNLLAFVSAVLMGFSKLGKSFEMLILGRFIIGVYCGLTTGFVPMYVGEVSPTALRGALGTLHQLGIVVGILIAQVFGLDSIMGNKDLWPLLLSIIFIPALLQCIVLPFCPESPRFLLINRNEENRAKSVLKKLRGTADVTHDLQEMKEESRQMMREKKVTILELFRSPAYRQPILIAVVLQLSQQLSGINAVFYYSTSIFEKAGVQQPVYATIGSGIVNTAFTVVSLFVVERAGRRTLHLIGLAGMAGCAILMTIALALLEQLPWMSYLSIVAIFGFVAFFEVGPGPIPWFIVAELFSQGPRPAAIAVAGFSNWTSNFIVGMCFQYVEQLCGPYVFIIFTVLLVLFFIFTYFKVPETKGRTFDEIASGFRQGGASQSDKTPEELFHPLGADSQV
Structure (SMILES),inhibition [1] [%],inhibition [2] [%],inhibition [3] [%]
Cc1ccc(N)cc1-c1nc(NC2CC(C)(C)NC(C)(C)C2)nc2c1ccc(=O)n2-c1c(F)cccc1F,0.73,1.28,2.03
O=C(CSc1nc(-c2ccccc2Cl)ns1)Nc1cccc(F)c1,-0.07,-0.93,5.3
Cc1cc(=NN=Cc2cccc(Cl)c2)c2cc(F)ccc2[nH]1,5.23,5.15,4.84
Cc1ccc(F)cc1S(=O)(=O)Nc1cccc(CCN2CCC(N3CCCCC3)CC2)c1,3.52,6.1,0.55
Cc1cccc2nc(-c3cccc(-c4cccc(NC(=O)c5ccoc5)c4)c3)[nH]c12,5.99,5.37,0.26
COC(=O)C(C)(C)Cc1c(SC(C)(C)C)c2cc(C(C)C)ccc2n1Cc1ccc(Cl)cc1,2.2,5.38,-0.32
CN1CCN(c2ccc(Nc3ncc(Cl)c(Nc4cccnc4C(N)=O)n3)cc2)CC1,84.2,87.3,66.8
CCn1cc(C=C2Oc3c(ccc(O)c3CN3CCCCC3C)C2=O)c2ccccc21 (stereo not drawn),4.31,5.13,3.81
O=C(Nc1ccc(N2CCN(C(=O)/C=C/c3ccccc3)CC2)c(Cl)c1)c1ccc([N+](=O)[O-])o1,58.5,68,13.7
CC(=O)Nc1ccc(C(=O)Nc2cccc(-c3ccc(-c4nc5cc(C(F)(F)F)ccc5[nH]4)cc3)c2)cn1,2.59,-0.8,3.05
CC1(C)NC(N)=NC(=N)N1OCCSCCON1C(=N)N=C(N)NC1(C)C,-0.9,0.07,-0.26
CCCc1ccc(NC(=O)c2ccc(CN3CCCN(Cc4ccc(OC)cc4)CC3)cc2)cc1,-1.19,-0.55,-0.74
COc1cc2cc(-c3nc4ccccc4[nH]3)c(N)nc2cc1OC,84,91.3,67.3
COc1cc2c(cc1C(F)(F)F)N(C(=O)Nc1cc(Br)cc(-c3cccnc3)c1)CC2,8.34,6.53,6.18
N#Cc1ccc(-c2ccc(C(=O)NCCCCN3CC=C(c4ccc5c(c4OCC4CC4)CCCC5)CC3)cc2)cc1,0.36,1.41,-0.24
CC(C)(C)C(Cn1ccnc1)NCc1c[nH]nc1-c1ccc(-c2ccccc2)cc1 (stereo not drawn),11.2,16.9,11.5
N#Cc1cccc(C(=O)N2CCOC(CCN3CCC(c4ccccc4)CC3)(c3ccc(Cl)c(Cl)c3)C2)c1 (stereo not drawn),4.51,2.24,2.33
CC(C)C(=O)NC(Nc1ccc([N+](=O)[O-])cc1)C(Cl)(Cl)Cl (stereo not drawn),3.83,3.53,1.48
O=C(c1cccc(-c2ccc(-c3nc4cc(F)ccc4[nH]3)s2)c1)N1CCCCC1CN1CCC(O)C1 (stereo not drawn),2.59,1.6,1.75
COCCOc1nc(N)nc2ncc(Cc3cc(OC)ccc3OC)c(C)c12,0.79,0.23,-1.06
Fc1cccc(COc2ccc(Nc3ncnc4cc(/C=C/[C@@H]5CCCN5)sc34)cc2Cl)c1,5.81,0.95,1.52
CN(C)CCOc1cccc(-c2cnc(N)c(-c3nc4cc(S(C)(=O)=O)ccc4[nH]3)c2)c1,1.53,2.26,2.58
Cc1cc(N)c2cc(NC(=O)/C=C/c3ccc([N+](=O)[O-])cc3)ccc2n1,3.11,1.19,0.94
CCOC(=O)C1=C(C)NC2=C(C(=O)CCC2)C1c1cn(Cc2ccc(Cl)cc2Cl)nc1-c1ccccc1 (stereo not drawn),2.11,-1.29,1.62

Structure (SMILES),inhibition [1] [%],inhibition [2] [%],inhibition [3] [%]
Cc1cnc(NCC2CCCCC2)nc1NCC(=O)Nc1ccccc1,4.2,4.34,6.18
CC(C)(CNC(=O)[C@H]1CCCCN1)c1nc(-c2ccc(Cl)c(O)c2)c(-c2ccncc2)[nH]1,5.66,4.64,6.24
COc1ccc(-n2nc(C(=O)NCc3ccccc3OC)c3ccccc3c2=O)cc1,8.08,6.04,2.98
COc1ccccc1NC(=O)OC(COc1ccc(N)cc1)CN1CC=C(c2ccccc2)CC1 (stereo not drawn),0.46,0.25,0.98
O=C(NC1CCN(Cc2ccccc2)CC1)c1ccc(-c2nc3cc4ccccc4cc3[nH]2)s1,3.9,2.65,4.03
CN1CCCN(Cc2ccc(-c3cccc(NC(=O)c4ccc(Cl)cc4)c3)cc2)CC1,3.92,0.88,0.76
CCCC(C)NC[C@@H](O)[C@H](Cc1ccccc1)NC(=O)c1cc(NCC)cc(N2CCCCS2(=O)=O)c1 (stereo partly drawn),0.32,0.76,-2.92
COc1ccc(CC2(c3ccc(F)cc3)N=C(N)N(CCCc3ccc4c(c3)OCO4)C2=O)cc1 (stereo not drawn),4,5.58,5.39
Brc1ccsc1-c1nc(NCCC(c2ccccc2)c2ccccc2)no1,-0.74,0.55,0.06
CN1CCC(NCc2cccc(-c3ccc(S(=O)(=O)NCCc4ccccn4)cc3)c2)CC1,3.76,2.04,-2.17
CCOC(=O)C1=C(C)NC(C)=C(C(=O)OCC)C1(C(=O)OCc1ccccc1)c1cccc(C(F)(F)F)c1,2.88,3.39,4.11
N#Cc1ccc(N2CCN(Cc3cccc(-c4ccc(-c5nc6cc(C(F)(F)F)ccc6[nH]5)s4)c3)CC2)nc1,0.46,1.1,0.57
OC1CCCN(Cc2cccc(-c3ccc(-c4nc5cc(F)ccc5[nH]4)cc3)c2)C1 (stereo not drawn),4.24,3.92,4.6
CN1CC(c2ccccc2)c2cc(O)c(CN3CCCCC3)cc2CC1Cc1ccccc1 (stereo not drawn),9.54,7.19,6.78
N=C(N)c1cccc(-c2cc(-c3cccc(C(=N)N)c3)on2)c1,0.92,2.23,-0.32
CC1CCN(Cc2c(O)ccc3c(CN4CCC(C)CC4)c(O)ccc23)CC1,4.79,6.78,6.37
CC[C@H](C)CNC(=O)c1ccnc(-c2ccc(CNC3Cc4ccccc4C3)cc2)c1,0.15,0.08,-0.69
CC(C)N1CCN(c2ccc(OCCCCN3CCN(c4cccc(Cl)c4Cl)CC3)cc2Cl)CC1,-1.28,0.44,-2.3
O=C(/C=C/c1ccc(Cl)c(Cl)c1)NCCCCCN1CCCN(C(=O)Nc2cc(Cl)nc(Cl)c2)CC1,5.11,6.64,5.94
CCOc1cccc(C(=O)Nc2nonc2-c2ccc(OC)c(OC)c2)c1,10.3,9.2,7.57
CCOc1cc(C)ccc1C1CCN(CCCCNC(=O)c2cnc(-c3ccc(C(F)(F)F)cc3)[nH]2)CC1,-1.9,2.12,-0.53
CC[C@H](C)CNC(=O)c1cncc(-c2ccc(CN3CCC(N4CCCC4)CC3)cc2)c1,0.53,0.26,1.05
Cc1cc(OCCCn2ccnc2)ccc1-c1csc(/N=C(\N)NCc2ccccc2)n1,8.57,5.79,6.56
FC(F)(F)c1ccc2[nH]c(-c3ccc(-c4cccc(CNCC5CCCO5)c4)cc3)nc2c1 (stereo not drawn),3.87,2.83,2.68

Structure (SMILES),inhibition [1] [%],inhibition [2] [%],inhibition [3] [%]
COc1cccc(C(=O)NC(C=Cc2ccccc2)c2cc(Cl)c3cccnc3c2O)c1 (stereo not drawn),2.89,2.04,2
CC1(C)NC(N)=NC(=N)N1OCCCCCOc1ccccc1,0.42,0.8,1.28
NC1CCCN(Cc2ccc(-c3ccc(-c4nc5ccccc5[nH]4)s3)cc2)C1 (stereo not drawn),8.95,5.92,9.09
Cc1cc(NC(=O)[C@H](CC2CCCCC2)Nc2ccc(C#N)c3ccccc23)ccc1F,5.97,7.28,1.62
Cc1cc(F)ccc1Oc1nc(Nc2ccc(N3CCOCC3)c(F)c2)nc2c1S(=O)(=O)CCC2,6.48,7.33,2.35
Oc1ccc(CCCNc2nc(NCc3cccc4ccccc34)nc(N3CCCNCC3)n2)cc1,-0.67,-0.2,1.52
Cc1cccc2nc(-c3cccc(-c4ccc(NC(=O)c5ccc(=O)[nH]n5)cc4)c3)[nH]c12,3.76,3.2,1.44
CNC(=O)c1c(NC(=O)c2cccs2)sc2c1CCCC2,1.2,1.4,1.44
COc1cc(-c2nc(-c3ccncc3)c(-c3ccc4c(c3)CCC4=NO)[nH]2)ccc1OCCN1CCCCC1,-5.14,1.57,2.76
O=S(=O)(Nc1ccc(CCN2CCC(N3CCCCC3)CC2)cc1)c1ccccc1C(F)(F)F,13.5,13.4,11.3
O=c1[nH]ccc2nc(N[C@@H]3CCNC3)nc(Nc3cc(Cl)cc(Cl)c3)c12,7.56,8.18,9.4
CCC(CC)C(CC(=O)NC(C)(C)CCc1ccccc1OC)Nc1ccc(C#N)c2ccccc12 (stereo not drawn),4.46,3.53,3.55
Cc1cccc(-c2nc(Nc3ccncc3)c3cc(N(C)C)ccc3n2)n1,0.37,-1.05,-3.66
COc1ccc2nc(C)cc(N/N=C/C=C/c3ccccc3)c2c1,5.48,7.46,3.79
COc1cc2c(cc1C(F)(F)F)N(C(=O)Nc1cccc(-c3ccc(CN(C)C)cc3)c1)CC2,22.1,10.2,44
COc1ccc2nccc([C@@H](O)CN3CCC(NCc4ccc5sc(=O)[nH]c5c4)CC3)c2c1,1.84,5.11,1.2
COc1ccc(NC(=O)c2ccc(-c3cc(NC(=O)c4ccnc(N5CCCC5)c4)ccc3C)s2)cc1N1CCN(C)CC1,-1.75,0.73,-1.93
Cc1nc(-c2cccc3c(NC(=O)Nc4ccc5nccc(N6CCN(C)CC6)c5c4)cccc23)no1,4.28,4.25,6.65
O=C(/C=C/C=C/c1ccc(Cl)c(Cl)c1)NCCCCCN1CCCC2CCCCC21 (stereo not drawn),13.3,12.3,13.2
Cc1sc2nc(CN3CCCC3)nc(-n3c(NCCO)nc4ccccc43)c2c1C,4.18,5.54,5.9
Cc1cc(Nc2nc(Nc3cccc(Cl)c3)nc3ccccc23)n[nH]1,10.5,17.2,9.22
COc1cccc(Nc2nc(C)cc(NC3CCCC3)n2)c1,21.5,9.71,5.08
Fc1ccc2[nH]c(-c3ccc(-c4ccc(CNCCc5ccncc5)cc4)s3)nc2c1,5.54,4.96,7.86
